# Experimental data published in PubChem BioAssay (NCATS).
# Results filed as inconclusive are left out. A number with no mark means an inactive call. Calls come from the whole dose curve; as a rule, active = well fitted cell-killing curve with a large enough effect; inconclusive = small, poorly fitted or top-dose-only effect, or effect the other way; inactive = flat fitted curve, though single readings scatter. *1 amine or outer side, *2 acyl side, *3 side chain or, on linkers, in order; H or OH if unused. Where a SMILES comes first, the peptide text is derived from it. Bridges are numbered along the chain shown (N, C = ends). [ ]: non-standard residue; d: D form. The star is where a group is joined. ξ: configuration not given here. X10 = NC1=NCCC(C(N[*:1])C(=O)[*:2])N1; ΔAla(3-NHCONH2) = NC(=O)NC=C(N)C(=O)O; ξβ3hOrn = NCCCC(N)CC(=O)*; Dap = NC[CH](N)C(=O)O
# Tested on: Tov112D
# Test: Primary qHTS to identify gynecologic anti-cancer compounds using libraries of approved drugs and bioactive compounds (AID 1345084); note: nearly all actives have a fitted effect of over 55% in size
# Settings: Gynecologic cancer cell panel viability, ATPlite luminescence, 48 h; series mostly up to 57.5 µM; activity change, negative = cytotoxicity: at the top concentration
# Method in brief: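 Cells, 1,000 per well, plated 16 h, then exposed 48 h at 37 C to compounds. Viability by ATPlite luminescence after 15 min at room temperature.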
# % is set by controls: 0 for no effect and ±100 for the full control effect.
row,SMILES,"activity change, negative = cytotoxicity"
1,CCCC(CCC)(C(=O)OCC)C(=O)OCC,2.7%
2,CCCC(=O)O[C@]1(C(=O)CC)CC[C@H]2[C@@H]3CCC4=CC(=O)CC[C@]4(C)[C@H]3[C@@H](O)C[C@@]21C,-1.22%
3,CC(C)C(=O)Nc1cccc(C(F)(F)F)c1,12.5%
4,CC(=O)O[C@H]1CC[C@@]2(C)C(=CC[C@@H]3[C@@H]2CC[C@]2(C)C(C(C)=O)=CC[C@@H]32)C1,-1.85%
5,O=C1CCCc2c(O)cccc21,1.22%
6,CCCOc1ccc2c(c1)CC[C@@H]1[C@@H]2CC[C@]2(C)C(OC)CC[C@@H]12 (some centres undefined),1.76%
7,CCOC(=O)C(O)c1ccccc1 (centres undefined),4.74%
8,OC1(c2ccc(Cl)cc2)CCNCC1,2.55%
9,Cc1oc(=O)oc1COC(=O)[C@@H]1N2C(=O)[C@@H](NC(=O)[C@H](N)c3ccccc3)[C@H]2SC1(C)C,2.05%
10,CC(CC(C#N)(c1ccccc1)C(C)C)N(C)C (centres undefined),4.7%
11,CC(C)(C)NCC(O)COc1ccccc1OCC1CCCO1 (centres undefined),7.58%
12,CCN(CC)CC(=O)Nc1c(C)cccc1C(=O)OC,-1.28%
13,Nc1c(I)cc(I)c(C(=O)N(CCC(=O)O)c2ccccc2)c1I,-1.79%
14,O=C(c1ccco1)N1CCNCC1,4.65%
15,NCCCC(N)CC(=O)NCC1NC(=O)C(CO)NC(=O)C(N)CNC(=O)C(C2CCN=C(N)N2)NC(=O)C(=CNC(N)=O)NC1=O (stereo not drawn) (H-[Dap]S[Dap](ξβ3hOrn)[ΔAla(3-NHCONH2)][X10]; lactam 1-C; configuration not given here),4.39% [at 0.462 µM]
16,CC(=O)O[C@@H]1CC2C3CCc4cc(OC(=O)c5ccccc5)ccc4C3CCC2(C)[C@H]1OC(C)=O (some centres undefined),0.674%
17,NS(=O)(=O)c1ccc(N2CCCCS2(=O)=O)cc1,6.12%
18,Brc1ccc([C@H]2CN3CCSC3=N2)cc1,10.1%
19,CCC(C(=O)OCCN1CCOC(c2ccccc2)C1C)c1ccccc1 (centres undefined),3.78%
20,CCOc1ccccc1OCC1CNCCO1 (centres undefined),9.1%

row,SMILES,"activity change, negative = cytotoxicity"
1,COc1ccccc1N1CCN(CCN2C(=O)CC3(CCCC3)CC2=O)CC1,7%
2,CC(C)NCCCC1(C(N)=O)c2ccccc2-c2ccccc21,-2.43%
3,Cc1coc2ccccc2c1=O,7.36%
4,C[C@H]1C[C@H]2[C@@H]3CCC4=CC(=O)C=C[C@]4(C)[C@H]3C(=O)C[C@]2(C)[C@@]1(O)C(=O)CO,4.51%
5,C[C@H](N)C(=O)N[C@@H](C)C(=O)NC1[C@H]2CN(c3nc4c(cc3F)c(=O)c(C(=O)O)cn4-c3ccc(F)cc3F)C[C@@H]12 (some centres undefined),-2.86%
6,Cc1c(N)cccc1C(F)(F)F,4.75%
7,Cc1cnc(NS(=O)(=O)c2ccc(N)cc2)nc1,0.395%
8,Cc1cc(=O)oc2cc(O[C@@H]3SC[C@@H](O)[C@H](O)[C@H]3O)ccc12,6.44%
9,CC1(C)O[C@@H]2C[C@H]3[C@@H]4C[C@H](F)C5=CC(=O)C=C[C@]5(C)[C@@]4(F)[C@@H](O)C[C@]3(C)[C@]2(C(=O)CO)O1,-3.12%
10,Cc1nn(-c2ccccc2)c(C)c1/C=N/N1CCN(Cc2ccccc2)CC1,-0.666%
11,CCC(=O)O[C@]1(C(=O)COC)[C@@H](C)C[C@H]2[C@@H]3CCC4=CC(=O)C=C[C@]4(C)C3(F)[C@@H](O)C[C@@]21C (some centres undefined),-2.17%
12,O=C1NC(c2ccccc2)(c2ccccc2)C(=O)N1COP(=O)(O)O,7.98%
13,CC(C)NC(=O)c1ccc(C=O)cc1,8.85%
14,Cc1ccc(-c2ccccc2C#N)cc1,4.77%
15,OC1(c2ccccc2)CCNCC1,-0.905%
16,Cc1onc(-c2ccccc2)c1C(=O)Cl,5.93%
17,CCCCCN(CCCOC)C(=O)C(CCC(=O)O)NC(=O)c1ccc(Cl)c(Cl)c1 (centres undefined),-0.0348%
18,CC1(C)OC(=O)Nc2ccc(Br)cc21,5.08%
19,C#Cc1ccc(-c2ccccc2F)cc1,5.05%
